In PubChem BioAssay AID1159580 (chemical genetic matrix, 2015):
Values joined by “and” are separate entries in the source; they are usually repeats but may differ in a detail not shown here. Equal entries are not always repeated. In all, about 5,500 compounds went through this assay and about 2,000 (36%) were called active. Another 18% or so got no clear call; they are omitted. No stated cut-off is given here; in the data, active means normalized growth mostly below about 0.91 (no sharp cut-off); inconclusive means no clear call, values can overlap the other calls; inactive means mostly above about 0.92. The list shows a part of the results.

Experiment: chemical genetic growth profiling, strain panel (AID 1159580);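 further: tested at 20 µM; growth read once vehicle control cultures reached saturation at 30 °C; 1 = growth at the plate median or of vehicle wells; lower values mean less growth of the strain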
Settings: S. cerevisiae deletion strains, growth OD
[1] = locus YHR030C, strain SLT2, active compounds read low
[2] = locus YHR079C, strain IRE1, active compounds read low
[3] = locus YJL095W, strain BCK1, active compounds read low
[4] = locus YJR066W, strain TOR1, active compounds read low
[5] = locus YLR113W, strain HOG1, active compounds read low
[6] = locus YNL183C, strain NPR1, active compounds read low
[7] = locus YNL322C, strain KRE1, active compounds read low
[8] = locus YOR231W, strain MKK1, active compounds read low
[9] = locus YPL256C, strain CLN2, active compounds read low

Measured: normalized growth

CCN(CC)C(=O)c1ccc(O)c(OC)c1
inactive: locus YAL013W, strain DEP1, active compounds read low 1.01 | locus YAL040C, strain CLN3, active compounds read low 1.05 | locus YCL061C, strain MRC1 (second series), active compounds read low 1 | locus YDR363W, strain ESC2, active compounds read low 1.01 | locus YER002W, strain NOP16, active compounds read low 1.03 | [1] 0.964 | [2] 0.997 | [3] 1 | [4] 0.957 | [5] 0.99 | locus YNL175C, strain NOP13, active compounds read low 1.01 | [6] 0.938 | locus YNL197C, strain WHI3, active compounds read low 0.999 | locus YNL224C, strain SQS1, active compounds read low 1.01 | [7] 1.03 | locus YOR083W, strain WHI5 (second series), active compounds read low 1.01 | [8] 0.985 | [9] 0.975

CCOc1ccc(C(=O)c2ccc(O)c(O)c2O)cc1
active: locus YAL021C, strain ccr4, active compounds read low 0.754 | locus YAL026C, strain drs2, active compounds read low 0.844 | locus YBL061C, strain skt5, active compounds read low 0.898 | locus YBR023C, strain chs3, active compounds read low 0.84 | locus YBR231C, strain swc5, active compounds read low 0.829 | locus YBR279W, strain paf1, active compounds read low 0.927 | locus YCL029C, strain bik1, active compounds read low 0.857 | locus YCL061C, strain MRC1, active compounds read low 0.908 | locus YDL074C, strain BRE1, active compounds read low 0.741 | locus YDL101C, strain DUN1, active compounds read low 0.849 | locus YDL134C, strain PPH21, active compounds read low 0.853 | locus YDL185W, strain tfp1, active compounds read low 0.845 | locus YDL192W, strain arf1, active compounds read low 0.868 | locus YDR069C, strain doa4, active compounds read low 0.703 | locus YDR101C, strain arx1, active compounds read low 0.911 | locus YDR137W, strain rgp1, active compounds read low 0.701 | locus YDR162C, strain NBP2, active compounds read low 0.823 | locus YDR318W, strain mcm21, active compounds read low 0.907 | locus YDR334W, strain swr1, active compounds read low 0.877 | locus YDR335W, strain msn5, active compounds read low 0.858 | locus YDR502C, strain sam2, active compounds read low 0.861 | locus YEL003W, strain gim4, active compounds read low 0.893 | locus YEL061C, strain CIN8, active compounds read low 0.901 | locus YER015W, strain faa2, active compounds read low 0.883 | locus YER111C, strain swi4, active compounds read low 0.72 | locus YFR010W, strain ubp6, active compounds read low 0.854 | locus YGL086W, strain mad1, active compounds read low 0.86 | locus YGL173C, strain kem1, active compounds read low 0.853 | locus YGL248W, strain PDE1, active compounds read low 0.837 | locus YGR078C, strain PAC10, active compounds read low 0.821 | locus YGR135W, strain pre9, active compounds read low 0.85 | locus YHR027C, strain rpn1, active compounds read low 0.869 | [1] 0.824 | locus YHR079C, strain IRE1 (second series), active compounds read low 0.902 | locus YHR129C, strain ARP1, active compounds read low 0.826 | locus YHR142W, strain chs7, active compounds read low 0.786 | locus YHR200W, strain rpn10, active compounds read low 0.886 | locus YJL095W, strain BCK1 (second series), active compounds read low 0.908 | [3] 0.784 and 0.833 | locus YJL164C, strain tpk1, active compounds read low 0.877 | locus YJL187C, strain SWE1 (second series), active compounds read low 0.632 | locus YJL187C, strain SWE1, active compounds read low 0.915 | [4] 0.812 | locus YKL160W, strain elf1, active compounds read low 0.9 | locus YLR058C, strain SHM2, active compounds read low 0.631 | locus YLR221C, strain rsa3, active compounds read low 0.887 | locus YLR262C, strain YPT6 (second series), active compounds read low 0.803 | locus YLR268W, strain sec22, active compounds read low 0.84 | locus YLR330W, strain CHS5, active compounds read low 0.884 | locus YLR342W, strain FKS1, active compounds read low 0.891 | locus YLR357W, strain rsc2, active compounds read low 0.691 | locus YLR371W, strain rom2, active compounds read low 0.776 | locus YLR418C, strain cdc73, active compounds read low 0.715 | locus YML016C, strain PPZ1, active compounds read low 0.83 | locus YMR058W, strain fet3, active compounds read low 0.384 | locus YMR205C, strain PFK2, active compounds read low 0.825 | locus YMR223W, strain ubp8, active compounds read low 0.874 | locus YMR231W, strain pep5, active compounds read low 0.9 | locus YMR263W, strain SAP30, active compounds read low 0.884 | locus YNL153C, strain GIM3, active compounds read low 0.853 | locus YNL209W, strain ssb2, active compounds read low 0.76 | locus YNL233W, strain BNI4, active compounds read low 0.866 | locus YNL271C, strain bni1, active compounds read low 0.911 | [7] 0.821 | locus YNR052C, strain pop2, active compounds read low 0.792 | locus YOL147C, strain pex11, active compounds read low 0.84 | locus YOR001W, strain rrp6, active compounds read low 0.867 | locus YOR061W, strain CKA2, active compounds read low 0.852 | locus YOR069W, strain VPS5, active compounds read low 0.88 | locus YOR083W, strain WHI5, active compounds read low 0.887 | locus YOR106W, strain vam3, active compounds read low 0.711 | locus YOR144C, strain elg1, active compounds read low 0.867 | locus YOR265W, strain rbl2, active compounds read low 0.913 | locus YOR290C, strain snf2, active compounds read low 0.67 | locus YPL051W, strain arl3, active compounds read low 0.807 | locus YPL078C, strain atp4, active compounds read low 0.885 | locus YPL106C, strain sse1, active compounds read low 0.839 | locus YPR163C, strain tif3, active compounds read low 0.901 | locus YPR167C, strain met16, active compounds read low 0.897 | strain wtn01, active compounds read low 0.864
inactive: locus YAL030W, strain snc1, active compounds read low 0.936 | locus YBR009C, strain hhf1, active compounds read low 0.926 | locus YBR021W, strain FUR4, active compounds read low 0.926 | locus YBR171W, strain sec66, active compounds read low 0.899 | locus YBR229C, strain ROT2, active compounds read low 0.979 | locus YCL011C, strain gbp2, active compounds read low 0.945 | locus YCL016C, strain dcc1, active compounds read low 0.919 | locus YCL069W, strain vba3, active compounds read low 0.96 | locus YCR088W, strain abp1, active compounds read low 0.949 | locus YDL005C, strain med2, active compounds read low 0.973 | locus YDL035C, strain GPR1, active compounds read low 0.899 | locus YDL040C, strain nat1, active compounds read low 0.971 | locus YDR001C, strain nth1, active compounds read low 0.963 | locus YDR159W, strain sac3, active compounds read low 0.924 | locus YDR195W, strain ref2 1.04 | locus YDR297W, strain sur2, active compounds read low 0.928 | locus YDR388W, active compounds read low 0.955 | locus YDR392W, strain spt3, active compounds read low 0.87 | locus YEL037C, strain rad23, active compounds read low 0.928 | locus YEL061C, strain CIN8 (second series), active compounds read low 0.958 | locus YER016W, strain bim1, active compounds read low 0.924 | locus YER110C, active compounds read low 0.989 | locus YER155C, strain BEM2 (second series), active compounds read low 0.902 | locus YER155C, strain BEM2, active compounds read low 0.991 | locus YER167W, strain BCK2, active compounds read low 0.953 | locus YGL078C, strain dbp3, active compounds read low 0.965 | locus YGL167C, strain pmr1, active compounds read low 0.917 | locus YGL227W, strain vid30, active compounds read low 0.982 | locus YGL240W, strain doc1, active compounds read low 0.955 | locus YGL253W, strain hxk2, active compounds read low 0.928 | locus YGR252W, strain gcn5, active compounds read low 0.861 | locus YHR013C, strain ard1, active compounds read low 0.852 | [2] 0.898 | locus YHR094C, strain hxt1, active compounds read low 0.993 | locus YIL066C, strain RNR3, active compounds read low 0.88 | locus YIL073C, strain SPO22, active compounds read low 0.848 | locus YIL125W, strain kgd1, active compounds read low 0.951 | locus YIR030C, strain dcg1, active compounds read low 0.976 | locus YJL092W, strain hpr5, active compounds read low 0.955 | locus YJL115W, strain asf1, active compounds read low 0.966 | locus YJL129C, strain trk1, active compounds read low 0.944 | locus YJL134W, strain LCB3, active compounds read low 0.968 | locus YJL154C, strain vps35, active compounds read low 0.953 | locus YJL166W, strain qcr8, active compounds read low 0.933 | locus YJL168C, strain set2, active compounds read low 0.963 | locus YJR075W, strain HOC1, active compounds read low 0.928 | locus YKL009W, strain mrt4, active compounds read low 0.983 | locus YKL068W, active compounds read low 0.97 | locus YKL085W, strain MDH1 (second series), active compounds read low 0.967 | locus YKL085W, strain MDH1, active compounds read low 0.967 | locus YKR001C, strain vps1, active compounds read low 0.916 | locus YKR026C, strain gcn3, active compounds read low 0.941 | locus YKR091W, strain srl3, active compounds read low 0.965 | locus YLL001W, strain dnm1, active compounds read low 0.932 | locus YLL026W, active compounds read low 0.952 | locus YLL041C, strain sdh2, active compounds read low 0.937 | locus YLR027C, strain aat2, active compounds read low 0.947 | locus YLR039C, strain RIC1, active compounds read low 0.777 | locus YLR102C, strain apc9, active compounds read low 0.995 | [5] 0.903 | locus YLR258W, strain gsy2, active compounds read low 0.934 | locus YLR262C, strain YPT6, active compounds read low 0.896 | locus YLR320W, strain mms22, active compounds read low 0.88 | locus YLR370C, strain arc18, active compounds read low 0.95 | locus YLR384C, strain iki3, active compounds read low 0.936 | locus YML032C, strain rad52, active compounds read low 0.994 | locus YML120C, strain ndi1, active compounds read low 0.928 | locus YML124C, strain tub3, active compounds read low 0.967 | locus YMR078C, strain ctf18, active compounds read low 0.965 | locus YMR125W, strain sto1, active compounds read low 0.958 | locus YMR129W, active compounds read low 0.963 | locus YMR307W, strain GAS1, active compounds read low 0.787 | locus YNL067W, strain RPL9B, active compounds read low 0.869 | locus YNL071W, strain lat1, active compounds read low 0.963 | [6] 0.852 | locus YNL248C, strain rpa49, active compounds read low 0.98 | locus YNL250W, strain rad50, active compounds read low 0.981 | locus YNL298W, strain CLA4, active compounds read low 0.941 | locus YNL307C, strain MCK1, active compounds read low 0.951 | locus YNL322C, strain KRE1 (second series), active compounds read low 0.943 | locus YNR049C, strain mso1, active compounds read low 0.954 | locus YOL006C, strain TOP1, active compounds read low 0.656 | locus YOL012C, strain htz1 0.425 | locus YOR070C, strain gyp1, active compounds read low 0.941 | locus YOR080W, strain dia2, active compounds read low 0.954 | locus YOR136W, strain idh2, active compounds read low 0.962 | locus YOR184W, strain ser1, active compounds read low 0.882 | [8] 0.931 | locus YOR270C, strain vph1, active compounds read low 0.81 | locus YOR316C, strain cot1, active compounds read low 0.983 | locus YPL055C, strain LGE1, active compounds read low 0.841 | locus YPL240C, strain hsp82, active compounds read low 0.949 | locus YPL241C, strain CIN2, active compounds read low 0.969 | [9] 0.984 | locus YPR119W, strain clb2, active compounds read low 0.991 | locus YPR141C, strain kar3, active compounds read low 0.964
